Screening results from PubChem.
ELG1 genotox = induces genotoxicity in HEK293T cells with luciferase-tagged ELG1; HEK293T ELG1-luciferase reporter, luminescence, 16 h; Potency, µM (doses to about 46 µM), for inactives: at the top dose activity change, positive = activation, most hits filed as activators; hit rate 1.3% among 330,000; AID 504466; further: % of control where 0% means no effect; nearly all actives have a fitted effect of over 60% in size
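HEK293T cells expressing luciferase-tagged ELG1 were treated with compound or DMSO for 16 hr at 37°C. Luciferase activity was then read after 30 min with ONE-Glo at room temperature; rising signal flags genetic stress.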
Rab9 promoter act = Rab9 promoter activation; Huh7 Rab9 promoter-luciferase reporter, luminescence, 24 h; Potency, µM (doses to about 9.22 µM), for inactives: at the top dose activation, negative = inhibition, most hits filed as activators; hit rate 2.8% among 320,000; AID 485297; further: % of control where 0% means no effect; nearly all actives have a fitted effect of over 60% in size
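Luminescence read-out: Huh7 cells stably expressing Rab9-luciferase, treated 24 h with compound at 37 °C, then lysed with luciferase reagent for 10 min at ambient before reading.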
FLuc modulator = counter-screen for miR-21 project: firefly luciferase inhibitors or activators; P08659; purified FLuc, Km substrates, luminescence inhibition; Potency, µM (top dose mostly 57.5 µM), for the others: top-dose activity change, negative = inhibition, usual class: inhibitors; hit rate 6.9% among 360,000; AID 588342;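 further: plate controls were vehicle for no effect and reference inhibitor for full effect; nearly all actives have a fitted effect of over 55% in size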
Target sequence (P08659 whole entry, looked up): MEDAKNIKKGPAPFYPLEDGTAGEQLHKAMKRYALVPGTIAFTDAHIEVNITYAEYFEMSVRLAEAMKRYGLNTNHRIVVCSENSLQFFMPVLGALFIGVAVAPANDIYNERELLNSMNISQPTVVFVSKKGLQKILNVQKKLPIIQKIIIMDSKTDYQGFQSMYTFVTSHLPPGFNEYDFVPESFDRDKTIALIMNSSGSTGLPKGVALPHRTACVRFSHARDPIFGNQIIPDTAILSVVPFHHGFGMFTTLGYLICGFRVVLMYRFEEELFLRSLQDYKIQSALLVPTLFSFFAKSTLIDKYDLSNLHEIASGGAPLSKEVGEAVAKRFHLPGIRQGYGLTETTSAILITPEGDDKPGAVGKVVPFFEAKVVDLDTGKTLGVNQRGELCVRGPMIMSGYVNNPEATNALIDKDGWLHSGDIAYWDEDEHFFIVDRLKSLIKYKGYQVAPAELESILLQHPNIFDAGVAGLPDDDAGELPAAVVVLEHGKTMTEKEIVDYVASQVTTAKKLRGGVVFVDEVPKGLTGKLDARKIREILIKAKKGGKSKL
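Purified P. pyralis luciferase, 10 nM final, with Km-level 10 uM D-luciferin and 10 uM ATP in 50 mM Tris acetate pH 7.5, 10 mM Mg acetate, 0.01% Tween-20, 0.05% BSA; 6-point qHTS titration about 60 µM downward; luminescence read.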
Luc counter = blocks Kinase-Glo luciferase, a counter-screen artifact; Kinase-Glo luciferase, ATP luminescence, 8 min; Potency, µM (highest dose often 38.3 µM), without a hit: at the highest dose activity change, negative = inhibition, usual class: inhibitors; hit rate 0.28% among 200,000; Q27757; further: on the % scale 0 is the no-effect control and ±100 the full control effect; nearly all actives have a fitted effect of over 60% in size
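Compound is pinned into ATP-containing buffer (10 uM ATP, imidazole pH 7.2, 7 mM MgCl2). Kinase-Glo luciferase reagent is then added. Light output is recorded following an 8-min room-temperature incubation.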
SMN2 splice up = enhancers of SMN2 splice variant expression; HEK293 SMN2-luciferase splicing reporter, luminescence, 30-36 h; Potency, µM (top dose mostly 46.1 µM), for the others: top-dose activity change, positive = activation, most hits filed as activators; hit rate 2.8% among 210,000; AID 1458; further: % of control where 0% means no effect; nearly all actives have a fitted effect of over 55% in size
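HEK293 cells carry an SMN2 minigene-luciferase reporter in which exon 7 inclusion puts luciferase in frame. Cells were seeded at 2000 cells/well, attached for 10-12 hours, then exposed to compounds for 30-36 hours at 37C before ONE-Glo luminescence.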
NPC1 promoter act = NPC1 promoter activation; hit rate 2.4% among 320,000; Potency, µM (doses to about 9.22 µM), for the others: top-dose activation, hits mostly activators; Huh7 NPC1 promoter luciferase reporter, 24 h; AID 485313; further: % of control where 0% means no effect; nearly all actives have a fitted effect of over 60% in size
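Huh7 cells stably carrying NPC1 promoter–luciferase, plated in Opti-MEM with 10% FBS for 2 h, were exposed to compound in DMSO for 24 h at 37 °C; luciferase reagent was added for 10 min and luminescence read.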
Active calls of the source: *; [ ] = another dose, or the depositor's remark. A selection: hits, their analogues and other compounds. The true share with any hit is near 7.5%. The call rests on the fitted dose curve; in most records, active means well fitted curve in the direction sought with a large enough effect; inconclusive means small, poorly fitted or top-dose-only effect, or another doubt; inactive means no such curve, though single readings can be large; an effect the other way counts as inactive or inconclusive. Potency means the concentration at half of the fitted maximal effect.

Screening CCC(=O)Nc1ccc2c(c1)ncn2-c1ccc(OC)cc1 returned ELG1 genotox 18µM*, Rab9 promoter act 19%, FLuc modulator 27µM*, Luc counter -2%, SMN2 splice up 13µM* and NPC1 promoter act 12%.
`Cc1ccc(NC(=O)c2c(C)oc3ccc(O)c(CN4CCN(Cc5ccccc5)CC4)c23)cc1` gave FLuc modulator -3% and SMN2 splice up -16%.
Screening Cc1cc(C)cc(OCC(=O)O/N=C(\N)c2ccccn2)c1 returned ELG1 genotox inconclusive, Rab9 promoter act -8%, FLuc modulator inconclusive, Luc counter -2%, SMN2 splice up 5% and NPC1 promoter act -4%.
`COc1ccc(C2(C)NC(=O)N(CC(=O)NC3CC3)C2=O)cc1` (stereo unspecified) gave ELG1 genotox 1%.
Screening O=C(CN1CC(c2ccccc2)CC1=O)OCc1ccccc1F (stereo unspecified) returned ELG1 genotox 0%, Rab9 promoter act 12%, FLuc modulator 12µM*, Luc counter 3%, SMN2 splice up inconclusive and NPC1 promoter act 7%.
`CCOC(=O)N1CCC(Nc2cc(C)nc3c(-c4ccccc4OC)c(C)nn23)CC1` gave ELG1 genotox 12%, Rab9 promoter act -3%, FLuc modulator -1%, Luc counter 0%, SMN2 splice up -30% and NPC1 promoter act -6%.
`CCCCNC(=O)/C=C1\Sc2ccccc2NC1=O` gave ELG1 genotox 6%, Rab9 promoter act -1%, FLuc modulator inconclusive, Luc counter -4%, SMN2 splice up -8%[1.84 µM] and NPC1 promoter act -1%.
Screening Cc1nc(NC(=O)/C=C/c2ccccc2)sc1C(=O)N1CCCCC1 returned ELG1 genotox -3%, Rab9 promoter act -5%, FLuc modulator inconclusive, Luc counter -2%, SMN2 splice up 1% and NPC1 promoter act 1%.
O=C(Nc1nc2c(s1)CN(Cc1ccccc1)CC2)C1CCC1 was read as ELG1 genotox inconclusive, Rab9 promoter act 4.5µM*, FLuc modulator 24µM*, Luc counter 1%, SMN2 splice up inconclusive and NPC1 promoter act inconclusive.
`O=c1cnn([C@@H]2O[C@H](CO)[C@@H](O)[C@H]2O)c(=O)[nH]1` gave ELG1 genotox -12%, Rab9 promoter act 1%, FLuc modulator 3%, Luc counter -3%, SMN2 splice up 2µM* and NPC1 promoter act -6%.
C/C(=N\Nc1nc2ccccc2[nH]1)c1ccccn1 was read as ELG1 genotox 2.5µM*, Rab9 promoter act 29%, FLuc modulator 0.85µM* and NPC1 promoter act inconclusive.
Screening Cc1oc(-c2nc3ccccc3n2C)cc1C(=O)c1ccccc1 returned ELG1 genotox 1.8µM*, Rab9 promoter act 0.32µM*, FLuc modulator 0.38µM*, Luc counter inconclusive, SMN2 splice up 1.6µM* and NPC1 promoter act 0.5µM*.
For CCOc1ccccc1NS(=O)(=O)c1c(C)noc1C the results were ELG1 genotox 23µM*, Rab9 promoter act 2%, FLuc modulator -3%, Luc counter -2%, SMN2 splice up 28% and NPC1 promoter act 3%.
Screening Clc1ccc(SCc2cc(-c3ccccc3)on2)cc1 returned ELG1 genotox inconclusive, Rab9 promoter act 4%, FLuc modulator -4%, Luc counter 3%, SMN2 splice up 6% and NPC1 promoter act 2%.
NC(=O)C1CCN(C(=O)c2cc(-c3ccc(Cl)cc3)nc3ccccc23)CC1 was read as ELG1 genotox -6%.
Screening COC(=O)c1ccccc1-c1ccc(/C=C2\C(=O)N(c3ccccc3)N=C2c2ccccc2)o1 returned ELG1 genotox 0%, Rab9 promoter act 1%, FLuc modulator -8%, Luc counter -4%, SMN2 splice up -3% and NPC1 promoter act 2%.
For Cc1ccccc1NC(=O)c1ccc(OCC(=O)Nc2ccccc2F)cc1 the results were ELG1 genotox -7%, Rab9 promoter act -1%, FLuc modulator 4%, Luc counter 0%, SMN2 splice up -7% and NPC1 promoter act -1%.
O=C(NCc1cccnc1)c1ccc(Cl)c(S(=O)(=O)Nc2ccccc2C(=O)NCc2cccnc2)c1 was read as ELG1 genotox 8%, Rab9 promoter act -1%, FLuc modulator inconclusive, Luc counter 1%, SMN2 splice up 6% and NPC1 promoter act 1%.
`CCc1sc(C(=O)Nc2nccs2)cc1C` gave ELG1 genotox inconclusive, Rab9 promoter act 3.2µM*, FLuc modulator 1.3µM* and NPC1 promoter act 3.5µM*.
Screening CCCN(CC(=O)Nc1ccccc1C)C(=O)/C=C/c1ccc(S(=O)(=O)N2CCCCCC2)cc1 returned ELG1 genotox 3%, Rab9 promoter act -3%, FLuc modulator -1% and NPC1 promoter act -4%.
For CCOc1cc(/C=N/Nc2ccccc2Cl)ccc1OCC(=O)O the results were ELG1 genotox inconclusive, Rab9 promoter act 0%, FLuc modulator 21µM*, Luc counter 6%, SMN2 splice up 0% and NPC1 promoter act 12%.
For Cc1c(NCc2nc3ccccc3[nH]2)c(=O)n(-c2ccccc2)n1C the results were ELG1 genotox 2%, Rab9 promoter act 4%, FLuc modulator 15µM*, Luc counter -7%, SMN2 splice up -7% and NPC1 promoter act -6%.
COC(=O)C1(C(=O)OC)C[C@H]2CON=C2[C@H]1c1ccccc1 was read as Luc counter 0% and SMN2 splice up 1%.
For CCCC(=O)Nc1ccc(C#Cc2ccccc2)cc1 the results were ELG1 genotox inconclusive, Rab9 promoter act 2.8µM*, FLuc modulator 4.8µM*, Luc counter -1%, SMN2 splice up inconclusive and NPC1 promoter act 1.6µM*.
Screening CCOc1c2ccc(C(=O)NCCc3ccc(C)cc3)cc2nn1CC returned ELG1 genotox 4%, Rab9 promoter act -1%, FLuc modulator -2%, Luc counter -7%, SMN2 splice up -29% and NPC1 promoter act 1%.
`CC(C)C(=O)Nc1ccc(Nc2ccccc2)cc1` gave ELG1 genotox 20%, Rab9 promoter act -5%, FLuc modulator 19µM*, Luc counter 5%, SMN2 splice up 21% and NPC1 promoter act 0%.
`CC1CCCC(C)N1C(=O)COc1ccc(F)cc1` (stereo unspecified) gave ELG1 genotox 0%, Rab9 promoter act 1%, FLuc modulator 0%, Luc counter -6%, SMN2 splice up -6% and NPC1 promoter act 0%.
CCCc1nnc(NC(=O)CCC(=O)Nc2ccc(Cl)cc2)s1 was read as ELG1 genotox inconclusive, Rab9 promoter act 5%, FLuc modulator -4% and NPC1 promoter act -1%.
`COc1ccc(C(=O)N=c2nc3ccccn3s2)cc1` gave ELG1 genotox 0.37µM*, Rab9 promoter act 0.25µM*, FLuc modulator 0.095µM*, Luc counter 7.9µM* and NPC1 promoter act 0.13µM*.
Oc1ccc(Cn2c(-c3ccc(O)cc3)nc3ccccc32)cc1 was read as Luc counter -7%[7.66 µM] and SMN2 splice up -6%[9.22 µM].
Screening CCc1ccc(Nc2nnc(SCC(=O)Nc3cccc(S(=O)(=O)NC4=NCCCCC4)c3)s2)cc1 returned ELG1 genotox -10%, Rab9 promoter act inconclusive, FLuc modulator 0.48µM*, Luc counter -10%, SMN2 splice up 13µM* and NPC1 promoter act inconclusive.
For COc1ccc(/C=N/Nc2cc(C)nc(N3CCOCC3)n2)cc1OC the results were ELG1 genotox 2%, Rab9 promoter act 17%, FLuc modulator 6.7µM* and NPC1 promoter act 9%.
For Fc1ccc(N=c2ssnc2Cl)c(F)c1 the results were ELG1 genotox -6%, Rab9 promoter act 4%, FLuc modulator 19µM*, Luc counter 3%, SMN2 splice up -7% and NPC1 promoter act -1%.
`COc1ccc(C(=O)Nc2cc(C(C)C)c(O)c(S(=O)(=O)c3ccc(Cl)cc3)c2C)cc1` gave FLuc modulator inconclusive and SMN2 splice up 11µM*.
